# Entries with a potency or affinity are not part of this list.
# Test system: Cryptococcus neoformans
# Settings: Concentration 20 uM; ASSAY_TEST Inhibition of Fungal Growth; detection method Resazurin; Absorption (OD600-OD570); plate type 384well; NBS; CORNING #3640
row,SMILES,Inhibition [%]
1,Nc1ccc(C(=O)Nc2ccc(-c3nc4ccccc4o3)cc2)cc1,-12.24
2,Cc1ccc2oc(-c3cc(NC(=O)Cc4ccccc4)ccc3Cl)nc2c1,-8.89
3,CCc1nc2ccc(C(=O)NCc3ccc4c(c3)OCO4)cn2c1N(C)Cc1cccs1,-6.4
4,N#CCN(CCCCN1CCN(c2ccc(F)cc2)CC1)C(=O)OCc1ccccc1,-5.61
5,COc1cc(-c2cc(-c3ccc(S(C)(=O)=O)cc3)cnc2N)ccc1O,-7.2
6,CCCCc1ccc(NC(=O)Nc2ccc(O[C@H]3CCCC[C@@H]3N(C)c3ccccc3)c(F)c2)cc1,-1.2
7,CNC(=O)c1nn(C)c2c1C(C)(C)Cc1cnc(Nc3ccc(N4CCN(C)CC4)cc3)nc1-2 [MILCICLIB],-4.76
8,COc1ccc(Cn2cnc3c(-c4ccco4)nc(Cl)nc32)cc1,-6.4
9,Cc1cc(NC(=O)c2ccc(S(=O)(=O)N(Cc3ccccc3)C(C)C)cc2)no1,-4.62
10,O=C1COCc2ccc(Br)cc2N1Cc1ccc(C(F)(F)F)cc1,-5.61
11,CCn1ncc2c(NC3CCOCC3)c(CNC(=O)c3ccnn3C)c(C)nc21,-8.07
12,CN1CCN(c2nccc3nc(-c4ccc(F)c(F)c4)[nH]c23)CC1,-6.31
13,Cc1nc(-c2ccccn2)nc(NCCc2ccc(S(C)(=O)=O)cc2)c1Cl,2.36
14,O=C(C1CCN(c2nnnn2-c2ccccc2)CC1)N1CCc2ccccc2C1,-8.99
15,COc1cc2ncnc(NC3CCN(Cc4ccccc4)CC3)c2cc1OC,4.42
16,CC(C)(C(=O)Nc1ccc(F)cc1)n1cc(-c2ccccc2F)cn1,-7.47
17,Cc1cnc(N2CCN[C@@H](Cc3ccccc3)C2)nc1Oc1ccc(-n2ccnc2)cc1.Cl,-5.74
18,CC1=Nc2ccc(Cl)cc2C(O)(c2ccc(C)cc2)N1CCN1CCCCC1 (stereo unspecified),-4.53

row,SMILES,Inhibition [%]
1,COc1ccc(-c2nnc3ccc(-c4cccc(C(C)C)c4)cn23)cc1OC,-9.03
2,CN1CCN(c2cc(-c3ccc(F)cc3)nc(-c3ccncc3)n2)CC1,-11.56
3,Cc1cc(C)cc(COc2ccc3c(C)c(CCC(=O)O)c(=O)oc3c2C)c1,-0.19
4,O=C(NCCc1ccccc1)c1cc(-c2cccnc2)cnc1NCC1CC1,-7.61
5,Cc1cc(Cl)c(S(=O)(=O)N2CCCC2)cc1OCC(=O)NC1CCCCC1,-9.39
6,O=C(Nc1ccccc1-c1nc2c(C(=O)O)cccc2o1)c1ccccc1,-2.58
7,COc1ccccc1OCCCCn1c(C2CC2)nc2ccccc21,-4.4
8,CC(C(=O)Nc1ccc2oc(-c3ccncc3)nc2c1)c1ccccc1 (stereo unspecified),-12.41
9,CC(C)(C)C(=O)N(CCCCCCN1C[C@H](O)[C@@H](O)[C@H](O)[C@H]1CO)C1CCCCCC1,-2.01
10,CCOC(=O)c1noc(N)c1-c1ccccc1,-9.75
11,COc1ccc(C2=NCCN2)cc1-c1cn(-c2cccc(C3=NCCN3)c2)nn1.O=C(O)C(F)(F)F.O=C(O)C(F)(F)F,-2.18
12,O=C(NCc1nnc2n1CCCCC2)c1ccc(-c2ccc(F)cc2)o1,6.1
13,CC(C)C(Oc1cccc2ccccc12)C(=O)O (stereo unspecified),4.84
14,COc1ccc(-c2cncc3ccc(C(=O)NCCCn4ccnc4)nc23)cc1,-8.59
15,Cc1ccc(-c2nc(CN(Cc3ccccn3)C(C)C)cs2)o1,-5.74
16,CCOc1ccc(-c2nc(NC(=O)CS(=O)(=O)c3ccccc3)sc2C)cc1,-9.26
17,Cc1nn(C)cc1C(C)Nc1nncc(-c2ccc(C(F)(F)F)cc2)n1 (stereo unspecified),-5.79
18,COc1cccc2c(C)nc(N=C(N)N)nc12.O=C(O)C(F)(F)F.O=C(O)C(F)(F)F,-13.06

# Source: ChEMBL document CHEMBL4513149, “CO-ADD screening of MMV (CH) - MMV compounds” (2021)
